Screen size: about 68,000 compounds; about 2,700 (4%) showed an effect of 50% or more. For the sample, strong results were picked, then their nearest neighbours and some compounds at random.
The compounds below were run on Plasmodium berghei (assay: Screen against P. berghei liver stage (PbLuc), transformed with Luciferase, at 2uM). Settings: tested at 2 uM.
Type: functional, HepG2

Compound | INHIBITION [%]
CCn1nc(C)c(CNC(=O)c2nnc3ccc(Cl)cc3n2)c1C | 26.56
Cc1ccc(C(=O)N2CCc3ncc(Cn4cccn4)n3CC2)cn1 | 16.43
Cc1nn(C)c(C)c1CN(C)C(C(=O)O)c1ccc(F)cc1F (centres undefined) | 13.99
COc1c(CNC(C)C(=O)NC2CCCC2)c(C)nn1C (centres undefined) | 60.34
COc1ccc(C2CCCN2C(=O)NCCNc2ccccn2)cc1 (centres undefined) | -34.82
CCc1nnc(Nc2cc(C)nc(C3CCN(c4ncccn4)C3)n2)s1 (centres undefined) | -10.89
CCN1Cc2ccccc2CC2(CCN(C(=O)N(C)C)CC2)C1=O | 14.94
O=C(c1ccc(-n2cnnn2)cc1)N1CCCC(n2ccnc2)C1 (centres undefined) | 43.79
CN(Cc1noc(C2CC2)n1)C1CCN(Cc2nnc(C3CC3)o2)C1 (centres undefined) | 51.19
O=C(Nc1cnn(CCN2CCOCC2)c1)c1ccccc1Cl | 28.33
O=C(N1CCCO1)[C@@]12CCO[C@@H]1CCN(Cc1cccs1)C2 | 17.31
CN(C)c1ccc(NC(=O)C2CN(Cc3ccccc3)CCO2)cn1 (centres undefined) | 12.94
Cc1ccsc1C(=O)NC(C)c1ccc2c(c1)CCC(=O)N2 (centres undefined) | 0.48
CCN(Cc1ccco1)C(=O)Nc1cc(C(F)(F)F)c[nH]c1=O | 28.65
COc1c(CNC2CCC(O)CC2)c(C(C)C)nn1C (centres undefined) | 11.2
CCc1nc(CC2CN(c3ncnc4nc(C)cc(C)c34)CCO2)no1 (centres undefined) | 5.1
CC(C(=O)Nc1cccc(C(F)(F)F)c1)N(C)CCN1CCOCC1 (centres undefined) | -18.99
Cc1cccc(N2CCN(CCNC(=O)C(C)n3cncn3)CC2)c1 (centres undefined) | 12.88
N#CCCN(CCC#N)C(=O)CN(C1CC1)C1CCc2ccccc21 (centres undefined) | 12.84
O=C(NCCc1cccc(F)c1)NCC(O)c1cccc(F)c1 (centres undefined) | -47.97
CN(Cc1cnc(N)nc1)C(=O)c1coc(COc2cccc(F)c2)n1 | 51.31
CCCn1nccc1NC(=O)CN1CCn2c(nnc2C2CC2)C1 | 9.36
Cc1cccc(S(=O)(=O)N2CSCC2C(=O)NC(C)(C)C)c1 (centres undefined) | 55.18
Cn1c(=O)ccn(CC(=O)Nc2cnccc2O)c1=O | 16.37
O=C1OC2(CCN(C3CCCOC3)CC2)CN1CCc1ccccc1 (centres undefined) | -1.27
Cc1ccsc1CN1CCC(n2cc(C(O)c3ccccc3)nn2)CC1 (centres undefined) | -6.04

Compound | INHIBITION [%]
N#CCCN(C(=O)CN1CCCC1c1cccs1)c1ccccc1F (centres undefined) | -13.06
O=C(NCc1ccncc1)C1CN(c2nc3ccccc3s2)CCN1 (centres undefined) | 11.67
CC(C)c1nc(C2CCCN2C(=O)c2ccc(N(C)C)nn2)no1 (centres undefined) | -9.66
O=C(Nc1ccccc1C(=O)N1CCCC1)NC1CCOCC1 | 70.83
CNc1cccc(C2CCCN(C(=O)c3cncs3)C2)n1 (centres undefined) | -33.77
CC(O)CN1CCC(CN(C)Cc2cc(F)cc3cccnc23)CC1 (centres undefined) | -0.44
CN(Cc1cnn(C)c1)C(=O)NCc1cc(Br)cs1 | 31.78
CC1(C(N)=O)CCCN(c2cnccn2)C1 (centres undefined) | -4.8
CC(C)N1CCOC[C@H]1c1nc(-c2ccncc2)c[nH]1 | 54.56
Cc1cnc(N2CC(C(=O)N3CCOCC3)C3(CCOCC3)C2)nc1 (centres undefined) | 65.04
COCCOCC(=O)Nc1ccc(F)cc1C | 52.74
CS(=O)(=O)NC[C@]12COC[C@H]1CN(CC1CCCC1)C2 | 13.65
O=C(NC1CCS(=O)(=O)c2ccccc21)c1cccs1 (centres undefined) | 79.83
CC(CNC(=O)Nc1ccc(F)cc1Br)N1CCOCC1 (centres undefined) | 74.22
CCO[C@H]1CO[C@@]2(CCN(Cc3ccc4c(c3)OCO4)C2)C1 | -23.42
O=C(NCc1cccnc1)C1CN(c2cnc3ccccc3n2)CCN1 (centres undefined) | -6.53
O=S(=O)(Cc1cccc(Cl)c1)CC(O)Cn1cccn1 (centres undefined) | -17.17
CN(C)C(=O)c1cccc(CN2CCN(CCO)CC2)c1 | 54.99
C=C(C)COc1cccc(C(=O)N(CC)Cc2nc(COC)no2)c1 | -18.57
CCC(CC)NC(=O)c1ccc2c(c1)C(c1nc[nH]n1)CN2S(C)(=O)=O (centres undefined) | 36.34
CC1CN(c2ncccc2C(=O)Nc2cccc3c2CCCC3)CCN1 (centres undefined) | 39.51
CCC(CC)NC(=O)c1ncn2c1CN(CC)S(=O)(=O)c1ccccc1-2 | 14.52
CC(C)N(C)Cc1ncn2c1CN(C(=O)C1CCCO1)CCC2 (centres undefined) | 21.7
CC1=Nc2c(c(=O)[nH]n2C2CCCCC2)C(c2cccnc2)S1 (centres undefined) | -30.12
COCC(=O)N1CCC2(CC1)COC(COCc1ccccn1)C2 (centres undefined) | 37.41
Cc1ccnc(C2(C)CCCN2S(=O)(=O)c2c(C)noc2C)n1 (centres undefined) | 15.61

Compound | INHIBITION [%]
COc1ccc(OCC2CCCN(Cc3ccncc3)C2)cc1 (centres undefined) | -1.29
CC(NC(=O)CCn1cccn1)c1ccc(-n2ccnn2)cc1 (centres undefined) | -33.92
O=c1[nH]c2nc(NCC3CCCO3)ncc2c(=O)n1-c1cccc(F)c1 (centres undefined) | 61.06
COc1ccc(OC)c(CNCc2ccnc(N3CCOCC3)c2)c1 | -28.39
COc1cccc(-c2cc(C(=O)NCCCn3cnnc3)[nH]n2)c1 | -48.78
O=C(Cc1ccccc1)NCCNCc1cccc(O)c1 | 31.57
CCN1C(=O)CCC12CCCN(CCc1ccccc1)C2 (centres undefined) | 56.76
CN(C)CCN1CC2(CCN(C(=O)c3cnccn3)CC2)OC1=O | -48.69
O=C(CN1CCc2cncnc2C1)NCCOc1ccccc1 | 10.62
C[C@@H]1CN(Cc2ccco2)CCN1C(=O)Cc1ccccc1F | 50.68
CC(C)(C)C(NC(=O)CCS(C)(=O)=O)c1ccc(F)cc1F (centres undefined) | 41.84
CC(=O)N1CCS(=O)(=O)[C@@H]2CCN(S(=O)(=O)CC(C)C)CC[C@@H]21 | -12.76
Cn1nnc2c(N3CC(C(=O)NCc4cccs4)C3)ncnc21 | 41.71
Cc1n[nH]c(C2CN(C(=O)c3ccc4c(c3)COC4)CCO2)n1 (centres undefined) | 67.28
Cc1nc(CN(C)C)cc(N2CCCC(COc3ccc(F)cc3)C2)n1 (centres undefined) | 40.47
CCC(=O)Nc1cccc(OCC(=O)N(C)Cc2ccon2)c1 | 19.91
COc1ccc(C(O)CNC(=O)Nc2cc(C)nn2C)cc1 (centres undefined) | 34.83
Cc1cc(N2CCC(Cc3cnccn3)C2)ncn1 (centres undefined) | -10.89
COCC(NC(=O)NCc1sccc1C)c1ccco1 (centres undefined) | -6.4
CN(C)c1ccc(C(=O)NCCCNc2ccc(C(F)(F)F)cn2)cc1 | 25.74
CC1CN(Cc2ccccc2)CCCN1CCCS(C)(=O)=O (centres undefined) | 53.99
O=C(c1cc(C2CCCN(Cc3ccccn3)C2)no1)N1CCCC1 (centres undefined) | 39.48
Cc1cc(C(=O)N2CCCC(O)(CN3CCCC3)C2)ccc1Cl (centres undefined) | 19.36
CC(=O)N1CCCC1c1cc(N2CCN(CC3CC3)CC2)cc(C)n1 (centres undefined) | 6.89
O=c1c(-c2ccnc(NC3CCCCC3)n2)cnc2sc(Cl)cn12 | 10.83
CN(C)C(=O)Cc1ccc(-c2cccc3c2CCNC3)cc1 | 2.11

Compound | INHIBITION [%]
Cc1cc(C)n(CC2CCCCN2CC(=O)N(C)Cc2ccco2)n1 (centres undefined) | 40.82
CCc1c(C)nc2ccccc2c1N1CCC(O)CC1 | 60.13
CCn1cnnc1CCNC(=O)CCNC(=O)c1ccccc1F | 52.98
COc1ccccc1Oc1ncccc1CNC(=O)[C@@H](N)CCO | 10.91
c1cc(-c2noc(C3CCC3)n2)cc(N2CCCCC2)n1 | -23.44
COc1ccc(C(=O)N(Cc2cnn(C)c2)C(C)C)cc1Br | 9.36
O=C(CCN1CCOCC1)Nc1cccc(CNCc2ccsc2)c1 | 3.54
Cn1cc(C2CC3(CCN(C(=O)c4cccs4)CC3)NC2=O)cn1 (centres undefined) | -16.25
CC(C)(C)C(=O)NCCNCc1ccc(Cl)c2cccnc12 | -53.16
Cc1noc([C@H]2C[C@H]3OCC[C@H]3N(S(C)(=O)=O)C2)n1 | 25.58
CCn1c(CN2CCCC2)nnc1C1CCN(Cc2cccnc2)CC1 | -35.07
Cc1ccc(S(=O)(=O)NCc2cccc(C(=O)N3CCCC3)c2)cc1F | 47.84
CC(C)c1nccn1C(C)C(=O)NC1CCOCC1 (centres undefined) | 1.1
COCCN1CCC12CCN(c1ncccn1)C2 (centres undefined) | 30.96
Cn1cc(C(=O)NCc2ccc(OC3CCCCC3)nc2)ccc1=O | 2.66
CN(Cc1noc(C2CC2)n1)C1CCN(Cc2nc(C3CC3)no2)C1 (centres undefined) | 27.89
Cc1nc2cc(O)nn2c(C)c1CCC(=O)N(C)Cc1ccccc1 | 37.41
Cc1nc(CN(C)C2CCN(CC3CCC3)C2)no1 (centres undefined) | 15.28
Cc1nnc(SC2CCN(c3sccc3C#N)C2=O)s1 (centres undefined) | 57.91
c1csc(COC[C@H]2CCC[C@]23CN(Cc2ccoc2)CCO3)n1 | 36.29
Cc1nc(N(Cc2ccncc2)CC2CCCO2)c2ccsc2n1 (centres undefined) | -59.39
CC(C)c1nc(CNc2ccc(CCO)cc2)cs1 | 2.76
N#Cc1cccc(N2CCC3(CCC(=O)N(CC4CCCO4)C3)CC2)n1 (centres undefined) | -41.11
Cn1c(C2CCCN2C(=O)c2cn(CCN)nn2)nc2ccccc21 (centres undefined) | -6.44
Cn1cc(CC(CNC(=O)Nc2cccc(Cl)c2)C(N)=O)cn1 (centres undefined) | 31.78
CC(C)NC(=O)N1CCCC(Cn2cc(-c3ccc(F)cc3)nn2)C1 (centres undefined) | -17.86
